# Results filed as inconclusive are left out. Active and inactive are the calls of the source. The calls were made as follows, unless noted: active = hit-call score of the fitted dose curve at least 0.9, where 1 is the maximum; inactive = score below 0.9.
# What was measured:
# [1] = ATG_Hpa5_TRANS: Attagene TRANS-FACTORIAL HepG2 Assay for human GAL4-Hpa5 Hepatocyte Transcription Factor Basal Promoter (AID 2282975; active = hit-call score of the fitted dose curve at least 0.9, where 1 is the maximum;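 also: hits are increases in reporter mRNA over DMSO baseline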); conditions: HepG2 Attagene GAL4-Hpa5 transcription reporter
# Outline: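 Gain-of-signal versus DMSO is fitted for reporter mRNA quantified by RT-PCR and capillary electrophoresis after 24 h exposure. This endpoint is an internal background marker in transiently transfected HepG2 cells carrying GAL4-UAS reporter units.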
# [2] = ATG_GAL4_TRANS: Attagene TRANS-FACTORIAL HepG2 Assay for GAL4 (Internal Marker) (AID 2282976; active = hit-call score of the fitted dose curve at least 0.9, where 1 is the maximum); conditions: HepG2 Attagene TRANS GAL4 internal marker reporter
# Outline: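 Fluorescence from capillary electrophoresis of labelled RT-PCR products quantifies reporter mRNA induction after 24 h dosing of HepG2 cells carrying transfected GAL4-UAS reporter transcription units. Vehicle DMSO serves as baseline.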
# [3] = target: Glucocorticoid receptor (Homo sapiens) (UniProt P04150); assay: ATG_GR_TRANS: Attagene TRANS-FACTORIAL HepG2 Assay for human Glucocorticoid Receptor (GR) (AID 2282978; active = hit-call score of the fitted dose curve at least 0.9, where 1 is the maximum;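 also: activators score as hits since higher reporter transcript over DMSO is fitted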); conditions: HepG2 Attagene TRANS GR reporter, mRNA transcription
# Outline: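 Multiplexed TRANS reporter system, HepG2; 24 h exposure; RNA → oligo(dT) RT → reporter-specific PCR → 6-FAM primer extension → HpaI cut → CE fluorescence. Gain-of-signal vs DMSO.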
# [4] = target: Hepatocyte nuclear factor 4-alpha (Homo sapiens) (UniProt P41235); assay: ATG_HNF4a_TRANS: Attagene TRANS-FACTORIAL HepG2 Assay for human Hepatocyte Nuclear Factor 4 alpha (HNF4a) (AID 2282982; active = hit-call score of the fitted dose curve at least 0.9, where 1 is the maximum); conditions: HepG2 HNF4a transactivation reporter, mRNA readout
# Outline: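 Multiplexed reporter assay: transfected HepG2, 24 h exposure, total RNA → oligo(dT) RT → PCR → 6-FAM extension → HpaI digest → CE fluorescence. DMSO = negative control.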
# [5] = ATG_M_06_TRANS: Attagene TRANS-FACTORIAL HepG2 Assay for M06 Transcription Factor (Internal Marker) (AID 2282983; active = hit-call score of the fitted dose curve at least 0.9, where 1 is the maximum); conditions: HepG2 Attagene TRANS M06 internal marker reporter
# Outline: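 Human liver HepG2 cells bearing transiently transfected chimeric NR-GAL4 reporter units were treated with chemicals for 24 h. Total RNA was reverse-transcribed, reporter sequences amplified and labelled, then quantified by capillary electrophoresis. Activity was fitted upward relative to DMSO.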
# [6] = ATG_M_32_TRANS: Attagene TRANS-FACTORIAL HepG2 Assay for M32 Transcription Factor (Internal Marker) (AID 2282984; active = hit-call score of the fitted dose curve at least 0.9, where 1 is the maximum;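 also: transcript level of a background control reporter unit measured by RT-PCR and capillary electrophoresis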); conditions: HepG2 Attagene TRANS M32 internal marker reporter
# Outline: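 Cell-based TRANS-format assay in HepG2: exogenous chimeric GAL4 reporter units transiently expressed, compounds applied 24 h. Reporter mRNA detected by RT-PCR plus capillary electrophoresis; this readout is an internal background marker.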
# [7] = target: Nuclear receptor subfamily 4 group A member 2 (Homo sapiens) (UniProt P43354); assay: ATG_NURR1_TRANS: Attagene TRANS-FACTORIAL HepG2 Assay for human Nuclear Receptor Related Protein 1 (NURR1) (AID 2282985; active = hit-call score of the fitted dose curve at least 0.9, where 1 is the maximum); conditions: HepG2 Attagene TRANS reporter, mRNA readout
# Outline: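 Measures transcriptional activation by an exogenous NR-Gal4 chimera in transfected HepG2 liver cells. After 24 h, reporter RNA is reverse-transcribed, amplified and resolved by capillary electrophoresis; DMSO defines baseline.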
# [8] = target: Transcriptional activator Myb (Homo sapiens) (UniProt P10242); assay: ATG_Myb_CIS: Attagene CIS-FACTORIAL HepG2 Assay for human Myeloblastosis (Myb) Proto-Oncogene Transcription Factor (AID 2282986); conditions: HepG2 Attagene CIS-FACTORIAL Myb reporter transcription; actives raise or lower the signal
# Outline: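 Endogenous transcription factor activity at a Myb-responsive cis element is reported in human liver HepG2 cells after 24 h chemical treatment. Reporter mRNA is detected by RT-PCR and capillary electrophoresis fluorescence, with DMSO as baseline.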
# [9] = target: Nuclear respiratory factor 1 (Homo sapiens) (UniProt Q16656); assay: ATG_NRF1_CIS: Attagene CIS-FACTORIAL HepG2 Assay for human Nuclear Respiratory Factor 1 (NRF1) Orphan Gene (AID 2282987); conditions: HepG2 NRF1 cis-element reporter, Attagene multiplex; actives raise or lower the signal
# Outline: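 Human hepatoma HepG2 cells carrying transfected promoter-regulated reporter units were incubated with test chemicals for 24 h. Reporter transcripts were measured by RT-PCR plus capillary electrophoresis, and endpoints derived by bidirectional fitting with DMSO as baseline.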
# [10] = ATG_NFI_CIS: Attagene CIS-FACTORIAL HepG2 Assay for human Nuclear Factor I (NFI) (AID 2282989); conditions: HepG2 cis-regulatory reporter, NFI response element transcription; actives raise or lower the signal
# Outline: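 Reporter transcripts were measured by RT-PCR with fluorescent primer extension and capillary electrophoresis 24 h post-treatment. HepG2 cells carried transiently transfected cis-regulated reporter constructs reporting endogenous factor activity; gain or loss fitted against DMSO baseline.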
# [11] = target: Myc proto-oncogene protein (Homo sapiens) (UniProt P01106); assay: ATG_Myc_CIS: Attagene CIS-FACTORIAL HepG2 Assay for human Myelocytomatosis (Myc) Proto-Oncogene Transcription Factor (AID 2282990); conditions: HepG2, Attagene cis-reporter transcription factor activity; actives raise or lower the signal
# Outline: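 Cells of the HepG2 human liver line bear multiple cis-driven reporter transcription units. Reporter mRNA after 24 h exposure is reverse-transcribed, amplified, labelled and resolved by capillary electrophoresis, with gain- or loss-of-signal fitting relative to DMSO.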
# [12] = ATG_NRF2_ARE_CIS: Attagene CIS-FACTORIAL HepG2 Assay for human Nuclear Factor Erythroid 2 Related Factor 2 (NFR2) response to Antioxidant Response Elements (ARE) (AID 2282992); conditions: HepG2 Attagene ARE/NRF2 reporter, transcription factor activity; actives raise or lower the signal;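 as to AC50: reporter mRNA level measured by RT-PCR and capillary electrophoresis fluorescence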
# Outline: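 Endogenous transcription factor activity in human liver HepG2 cells is tracked via a cis-element-driven reporter within a multiplexed set. mRNA induction is read by RT-PCR and capillary electrophoresis after 24 h, with DMSO as baseline.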
# [13] = ATG_Oct_MLP_CIS: Attagene CIS-FACTORIAL HepG2 Assay for human Octamer-Binding Transcription Factor (Oct) (AID 2282993); conditions: HepG2 Attagene cis-factorial Oct reporter, mRNA; actives raise or lower the signal
# Outline: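 Readout is reporter transcript level from RT-PCR with fluorescent primer extension and capillary electrophoresis, fitted in both directions against DMSO. Transfected HepG2 reporter units report endogenous factor activity after 24 h dosing.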
# [14] = target: Cellular tumor antigen p53 (Homo sapiens) (UniProt P04637); assay: ATG_p53_CIS: Attagene CIS-FACTORIAL HepG2 Assay for human p53 Transcription Factor (AID 2282994); conditions: HepG2 p53 cis-element reporter, Attagene mRNA; actives raise or lower the signal
# Outline: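 Steps: transfect HepG2 with multiplexed cis reporter constructs; dose chemicals 24 h; extract RNA, reverse-transcribe, PCR-amplify reporter sequences; FAM-label, HpaI-digest, resolve fragments by CE. Activity fitted both directions relative to DMSO.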
# [15] = BSK_3C_TissueFactor: BioMAP Diversity Plus: 3C Assay for Tissue Factor Biomarker Activity (AID 2282997); conditions: BioMAP 3C HUVEC, tissue factor biomarker readout; actives raise or lower the signal
# Outline: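 Cells used were primary human umbilical vein endothelial cells. They were dosed with chemical, and after 24 h Tissue Factor was quantified by ELISA. Curves were fitted bidirectionally with DMSO as baseline.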
# [16] = target: Oxysterols receptor LXR-alpha (Homo sapiens) (UniProt Q13133); assay: ATG_LXRa_TRANS: Attagene TRANS-FACTORIAL HepG2 Assay for human Liver X Receptor alpha (LXRa) (AID 2282980; active = hit-call score of the fitted dose curve at least 0.9, where 1 is the maximum); conditions: HepG2 Attagene TRANS reporter, LXRa transactivation
# Outline: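 Transient HepG2 transfectants, 24 h dosing, RT-PCR/CE mRNA reporter quantitation; gain-of-signal vs DMSO.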
# [17] = target: Oxysterols receptor LXR-beta (Homo sapiens) (UniProt P55055); assay: ATG_LXRb_TRANS: Attagene TRANS-FACTORIAL HepG2 Assay for human Liver X Receptor beta (LXRb) (AID 2282981; active = hit-call score of the fitted dose curve at least 0.9, where 1 is the maximum); conditions: HepG2 Attagene TRANS GAL4-LXRb reporter, mRNA
# Outline: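 After 24 h of chemical treatment, transfected HepG2 cells yield total RNA; reporter cDNA is PCR-amplified, FAM-labelled, HpaI-cut and run on capillary electrophoresis. Signal reflects chimeric LXRb-Gal4 activity on GAL4-UAS reporters.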
# [18] = ATG_NF_kB_CIS: Attagene CIS-FACTORIAL HepG2 Assay for human Nuclear Factor Kappa B (NF-kB) (AID 2282991); conditions: HepG2 Attagene cis-factorial NF-kB reporter mRNA; actives raise or lower the signal
# Outline: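 Multiplexed cis-reporter assay in transiently transfected HepG2. 24 h treatment; RNA isolated, RT-PCR, labelled fragments resolved by CE. DMSO baseline.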
# [19] = target: Estrogen-related receptor gamma (Homo sapiens) (UniProt P62508); assay: ATG_ERRg_TRANS: Attagene TRANS-FACTORIAL HepG2 Assay for human Estrogen-Related Receptor gamma (ERRg) (AID 2282977; active = hit-call score of the fitted dose curve at least 0.9, where 1 is the maximum;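 also: hits increase reporter signal over DMSO so potencies reflect activators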); conditions: HepG2 Attagene TRANS reporter, ERRg transactivation
# Outline: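 Readout: fluorescent reporter-mRNA fragments resolved by capillary electrophoresis after RT-PCR and HpaI cut. Cells: transiently transfected HepG2 carrying GAL4-UAS reporters driven by exogenous NR-Gal4 chimeras, dosed 24 h. Activity fitted upward relative to DMSO baseline.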
# [20] = target: Bile acid receptor (Homo sapiens) (UniProt Q96RI1); assay: ATG_FXR_TRANS: Attagene TRANS-FACTORIAL HepG2 Assay for Farnesoid X Receptor (FXR) (AID 2282979; active = hit-call score of the fitted dose curve at least 0.9, where 1 is the maximum;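 also: hits raise reporter mRNA above DMSO so AC50 marks FXR activation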); conditions: HepG2 Attagene TRANS FXR-GAL4 reporter transcription
# Outline: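 Chimeric FXR-GAL4 activity in transiently transfected human HepG2 liver cells is scored as induction of reporter mRNA after 24 h of dosing. Detection uses RT-PCR with fluorescent labelling and capillary electrophoresis, with DMSO serving as baseline.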
# Chain of Myc proto-oncogene protein (Homo sapiens) (P01106 whole entry, looked up): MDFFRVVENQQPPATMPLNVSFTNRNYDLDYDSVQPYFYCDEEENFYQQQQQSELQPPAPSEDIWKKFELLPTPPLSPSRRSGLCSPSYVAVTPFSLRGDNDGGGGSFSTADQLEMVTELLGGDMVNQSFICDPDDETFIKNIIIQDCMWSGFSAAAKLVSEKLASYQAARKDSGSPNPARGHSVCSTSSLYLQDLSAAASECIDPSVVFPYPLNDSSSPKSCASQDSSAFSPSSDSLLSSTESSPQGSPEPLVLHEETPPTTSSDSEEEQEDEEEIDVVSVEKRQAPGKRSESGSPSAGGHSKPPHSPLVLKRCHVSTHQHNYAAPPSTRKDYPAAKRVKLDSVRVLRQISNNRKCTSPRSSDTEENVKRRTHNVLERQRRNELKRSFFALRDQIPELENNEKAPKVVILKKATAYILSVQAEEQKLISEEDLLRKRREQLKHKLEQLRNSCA
# Chain of Transcriptional activator Myb (Homo sapiens) (P10242 whole entry, looked up): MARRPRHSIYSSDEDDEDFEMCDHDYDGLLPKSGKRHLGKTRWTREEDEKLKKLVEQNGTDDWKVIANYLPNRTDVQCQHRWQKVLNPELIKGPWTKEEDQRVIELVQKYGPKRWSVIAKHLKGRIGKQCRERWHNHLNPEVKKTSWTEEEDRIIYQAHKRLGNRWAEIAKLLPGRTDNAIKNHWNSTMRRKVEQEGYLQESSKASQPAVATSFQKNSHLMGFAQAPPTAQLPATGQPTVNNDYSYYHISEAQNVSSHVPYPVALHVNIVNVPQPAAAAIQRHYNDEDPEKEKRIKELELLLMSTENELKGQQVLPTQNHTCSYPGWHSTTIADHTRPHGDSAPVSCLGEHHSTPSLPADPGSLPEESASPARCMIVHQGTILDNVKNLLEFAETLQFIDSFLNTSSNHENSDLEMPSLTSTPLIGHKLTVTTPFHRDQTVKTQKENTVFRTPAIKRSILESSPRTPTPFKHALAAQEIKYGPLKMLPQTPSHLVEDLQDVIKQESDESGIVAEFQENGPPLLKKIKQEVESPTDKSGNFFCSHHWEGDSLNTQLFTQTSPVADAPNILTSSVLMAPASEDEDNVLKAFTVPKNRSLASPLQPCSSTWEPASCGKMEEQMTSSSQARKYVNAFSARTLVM
# Chain of Oxysterols receptor LXR-beta (Homo sapiens) (P55055 whole entry, looked up, the tested form may be a part): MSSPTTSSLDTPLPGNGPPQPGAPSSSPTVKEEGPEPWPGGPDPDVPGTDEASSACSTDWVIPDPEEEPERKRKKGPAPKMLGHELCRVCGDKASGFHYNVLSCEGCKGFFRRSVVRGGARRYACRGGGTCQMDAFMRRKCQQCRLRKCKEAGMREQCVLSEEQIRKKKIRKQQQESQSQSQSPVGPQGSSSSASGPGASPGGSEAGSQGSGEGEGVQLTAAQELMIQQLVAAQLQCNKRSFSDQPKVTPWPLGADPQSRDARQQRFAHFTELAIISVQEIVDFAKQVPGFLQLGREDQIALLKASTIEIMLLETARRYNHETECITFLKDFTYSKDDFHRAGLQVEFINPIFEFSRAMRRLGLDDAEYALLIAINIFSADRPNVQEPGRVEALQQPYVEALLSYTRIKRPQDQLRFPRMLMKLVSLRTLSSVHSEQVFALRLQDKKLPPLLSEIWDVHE
# Chain of Nuclear respiratory factor 1 (Homo sapiens) (Q16656 whole entry, looked up): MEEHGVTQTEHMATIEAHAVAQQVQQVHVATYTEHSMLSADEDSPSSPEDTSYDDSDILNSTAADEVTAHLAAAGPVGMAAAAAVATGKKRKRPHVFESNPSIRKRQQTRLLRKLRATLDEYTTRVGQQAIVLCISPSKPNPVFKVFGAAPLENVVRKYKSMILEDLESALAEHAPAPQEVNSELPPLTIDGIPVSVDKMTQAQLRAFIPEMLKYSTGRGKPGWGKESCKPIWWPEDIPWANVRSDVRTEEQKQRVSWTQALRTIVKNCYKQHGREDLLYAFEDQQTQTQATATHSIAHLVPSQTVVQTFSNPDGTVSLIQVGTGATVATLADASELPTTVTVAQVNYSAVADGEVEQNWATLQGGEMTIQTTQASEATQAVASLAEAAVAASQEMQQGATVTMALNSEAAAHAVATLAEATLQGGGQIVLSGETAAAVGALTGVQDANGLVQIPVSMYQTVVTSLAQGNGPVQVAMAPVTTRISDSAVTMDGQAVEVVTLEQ
# Chain of Oxysterols receptor LXR-alpha (Homo sapiens) (Q13133 whole entry, looked up): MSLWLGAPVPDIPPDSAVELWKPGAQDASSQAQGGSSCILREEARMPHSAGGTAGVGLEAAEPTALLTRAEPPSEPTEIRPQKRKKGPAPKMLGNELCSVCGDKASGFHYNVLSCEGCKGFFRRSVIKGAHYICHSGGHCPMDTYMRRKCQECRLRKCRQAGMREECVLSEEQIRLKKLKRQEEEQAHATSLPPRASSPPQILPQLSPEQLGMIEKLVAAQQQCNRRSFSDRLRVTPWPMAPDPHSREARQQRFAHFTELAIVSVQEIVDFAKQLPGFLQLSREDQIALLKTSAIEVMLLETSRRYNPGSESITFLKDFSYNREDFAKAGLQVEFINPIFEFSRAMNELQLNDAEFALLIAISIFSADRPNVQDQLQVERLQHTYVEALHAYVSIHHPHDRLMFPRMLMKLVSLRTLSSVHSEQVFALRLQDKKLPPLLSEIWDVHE
# Chain of Cellular tumor antigen p53 (Homo sapiens) (P04637 whole entry, looked up, the tested form may be a part): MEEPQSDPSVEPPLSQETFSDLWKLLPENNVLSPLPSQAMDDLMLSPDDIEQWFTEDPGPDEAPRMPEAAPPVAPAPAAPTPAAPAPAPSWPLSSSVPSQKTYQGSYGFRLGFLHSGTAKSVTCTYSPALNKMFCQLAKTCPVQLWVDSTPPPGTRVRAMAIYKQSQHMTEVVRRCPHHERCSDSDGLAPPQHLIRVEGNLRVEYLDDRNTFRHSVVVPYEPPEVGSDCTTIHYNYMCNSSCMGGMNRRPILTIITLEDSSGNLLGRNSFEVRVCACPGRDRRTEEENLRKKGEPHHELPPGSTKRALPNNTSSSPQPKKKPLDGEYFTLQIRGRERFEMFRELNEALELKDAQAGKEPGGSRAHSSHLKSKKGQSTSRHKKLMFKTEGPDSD
# Chain of Hepatocyte nuclear factor 4-alpha (Homo sapiens) (P41235 whole entry, looked up): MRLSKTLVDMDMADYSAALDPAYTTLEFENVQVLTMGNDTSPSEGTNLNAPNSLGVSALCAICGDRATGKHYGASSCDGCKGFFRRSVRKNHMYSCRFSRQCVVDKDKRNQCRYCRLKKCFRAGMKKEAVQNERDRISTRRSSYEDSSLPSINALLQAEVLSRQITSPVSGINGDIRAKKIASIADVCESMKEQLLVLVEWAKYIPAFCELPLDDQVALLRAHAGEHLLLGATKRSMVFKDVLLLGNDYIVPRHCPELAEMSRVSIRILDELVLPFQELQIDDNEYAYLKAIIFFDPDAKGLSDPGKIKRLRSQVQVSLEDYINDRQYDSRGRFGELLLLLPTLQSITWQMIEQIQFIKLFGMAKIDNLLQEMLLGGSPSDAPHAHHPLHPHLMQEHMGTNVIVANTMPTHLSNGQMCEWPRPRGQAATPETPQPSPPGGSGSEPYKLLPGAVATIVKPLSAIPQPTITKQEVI
# Chain of Nuclear receptor subfamily 4 group A member 2 (Homo sapiens) (P43354 whole entry, looked up, the tested form may be a part): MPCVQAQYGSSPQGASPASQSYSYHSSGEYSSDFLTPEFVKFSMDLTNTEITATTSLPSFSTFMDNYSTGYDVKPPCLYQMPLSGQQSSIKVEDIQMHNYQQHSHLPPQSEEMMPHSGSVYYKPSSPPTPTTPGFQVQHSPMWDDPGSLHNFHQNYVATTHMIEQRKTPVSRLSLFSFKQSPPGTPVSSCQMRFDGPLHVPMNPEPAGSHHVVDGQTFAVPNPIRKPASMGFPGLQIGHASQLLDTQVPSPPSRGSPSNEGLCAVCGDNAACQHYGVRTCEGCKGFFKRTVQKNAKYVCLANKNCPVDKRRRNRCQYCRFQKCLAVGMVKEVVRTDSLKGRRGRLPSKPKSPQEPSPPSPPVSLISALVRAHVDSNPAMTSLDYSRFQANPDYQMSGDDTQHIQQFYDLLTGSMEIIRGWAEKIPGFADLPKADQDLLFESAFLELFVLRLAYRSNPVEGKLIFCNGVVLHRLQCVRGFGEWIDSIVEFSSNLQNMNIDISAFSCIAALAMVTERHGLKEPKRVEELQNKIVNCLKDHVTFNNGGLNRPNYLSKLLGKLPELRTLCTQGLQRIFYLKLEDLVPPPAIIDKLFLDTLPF
# Chain of Glucocorticoid receptor (Homo sapiens) (P04150 whole entry, looked up): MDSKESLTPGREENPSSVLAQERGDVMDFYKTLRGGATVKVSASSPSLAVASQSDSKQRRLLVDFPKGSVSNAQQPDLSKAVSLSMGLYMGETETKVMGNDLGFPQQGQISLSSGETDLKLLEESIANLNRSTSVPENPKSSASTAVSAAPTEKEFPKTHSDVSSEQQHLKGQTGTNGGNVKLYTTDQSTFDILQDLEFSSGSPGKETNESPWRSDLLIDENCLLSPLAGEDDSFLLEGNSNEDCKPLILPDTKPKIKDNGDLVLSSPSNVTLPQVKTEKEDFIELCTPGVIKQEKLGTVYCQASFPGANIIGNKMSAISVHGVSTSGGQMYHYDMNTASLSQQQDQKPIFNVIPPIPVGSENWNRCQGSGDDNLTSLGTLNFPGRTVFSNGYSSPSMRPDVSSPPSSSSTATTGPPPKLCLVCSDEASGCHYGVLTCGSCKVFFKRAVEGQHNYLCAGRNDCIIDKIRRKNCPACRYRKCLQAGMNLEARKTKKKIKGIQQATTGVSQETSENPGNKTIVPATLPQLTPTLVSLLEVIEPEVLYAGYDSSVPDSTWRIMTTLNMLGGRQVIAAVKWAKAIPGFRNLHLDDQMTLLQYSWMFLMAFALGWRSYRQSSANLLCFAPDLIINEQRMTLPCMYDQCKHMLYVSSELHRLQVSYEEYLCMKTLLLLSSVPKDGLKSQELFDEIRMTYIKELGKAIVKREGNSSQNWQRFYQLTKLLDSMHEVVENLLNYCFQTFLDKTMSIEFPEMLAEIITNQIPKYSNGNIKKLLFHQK
structure (smiles),measurement,setting,value
O=C(O)COc1ccc(Cl)cc1Cl,outcome,[1],inactive
same,outcome,[2],inactive
same,outcome,[3],inactive
same,outcome,[4],inactive
same,outcome,[5],inactive
same,outcome,[6],inactive
same,outcome,[7],inactive
same,outcome,[8],inactive
same,outcome,[9],inactive
same,outcome,[10],inactive
same,outcome,[11],inactive
same,outcome,[12],inactive
same,outcome,[13],inactive
same,outcome,[14],inactive
same,outcome,[15],inactive
COP(=S)(OC)Oc1ccc(SC)c(C)c1,outcome,[1],inactive
same,outcome,[2],inactive
same,outcome,[3],inactive
same,AC50,[16],24.9 µM (active)
same,AC50,[17],39.3 µM (active)
same,outcome,[4],inactive
same,outcome,[5],inactive
same,outcome,[6],inactive
same,outcome,[7],inactive
same,outcome,[8],inactive
same,outcome,[9],inactive
same,outcome,[10],inactive
same,outcome,[11],inactive
same,outcome,[18],inactive
same,AC50,[12],15.5 µM (active)
same,outcome,[13],inactive
same,outcome,[14],inactive
same,outcome,[15],inactive
CCCN(CCC)c1c([N+](=O)[O-])cc(C(F)(F)F)cc1[N+](=O)[O-],outcome,[1],inactive
same,outcome,[2],inactive
same,outcome,[17],inactive
same,outcome,[5],inactive
same,outcome,[6],inactive
same,outcome,[7],inactive
same,outcome,[8],inactive
same,outcome,[9],inactive
same,outcome,[10],inactive
same,outcome,[11],inactive
same,outcome,[18],inactive
same,AC50,[12],8.43 µM (active)
same,outcome,[15],inactive
C#CCN1C(=O)COc2cc(F)c(N3C(=O)C4=C(CCCC4)C3=O)cc21,outcome,[1],inactive
same,outcome,[3],inactive
same,outcome,[16],inactive
same,outcome,[17],inactive
same,outcome,[4],inactive
same,outcome,[6],inactive
same,outcome,[7],inactive
same,outcome,[8],inactive
same,outcome,[9],inactive
same,outcome,[10],inactive
same,outcome,[11],inactive
same,outcome,[18],inactive
same,AC50,[12],40.4 µM (active)
same,outcome,[13],inactive
same,outcome,[15],inactive
CCC(C)(NC(=O)c1cc(Cl)c(C)c(Cl)c1)C(=O)CCl (stereo not drawn),outcome,[1],inactive
same,outcome,[19],inactive
same,outcome,[3],inactive
same,outcome,[20],inactive
same,outcome,[16],inactive
same,outcome,[17],inactive
same,outcome,[4],inactive
same,outcome,[5],inactive
same,outcome,[6],inactive
same,outcome,[7],inactive
same,outcome,[8],inactive
same,outcome,[9],inactive
same,outcome,[10],inactive
same,outcome,[11],inactive
same,outcome,[18],inactive
same,AC50,[12],1.64 µM (active)
same,outcome,[14],inactive
same,AC50,[15],5.41 µM (active)
O=C1c2ccccc2C(=O)N1SC(Cl)(Cl)Cl,outcome,[1],inactive
same,outcome,[17],inactive
same,outcome,[4],inactive
same,outcome,[6],inactive
same,outcome,[7],inactive
same,outcome,[8],inactive
same,outcome,[9],inactive
same,outcome,[10],inactive
same,outcome,[11],inactive
same,outcome,[18],inactive
same,AC50,[12],14.8 µM (active)
same,outcome,[13],inactive
same,outcome,[14],inactive
same,outcome,[15],inactive
